The results in this text go back to PubChem BioAssay (NCI).

Common to all, as to experiment: NCI-60 one-dose screen, 48 h (100 = growth as untreated, 0 = no growth, -100 = all killed)
Assay [1] concerns HT29 colon. As to conditions: 10 µM unless noted.
Assay [2] has as its system SNB-75 CNS. As to conditions: 10 µM unless noted.
In assay [3] the test system is SNB-19 CNS. The following applies: 10 µM unless noted.
The test system of assay [4] is U251 CNS. The following applies: 10 µM unless noted.
Assay [5] concerns PC-3 prostate. As to conditions: 10 µM unless noted.
Assay [6] concerns SK-MEL-5 melanoma. The following applies: 10 µM unless noted.
The subject of assay [7] is UACC-62 melanoma. As to conditions: 10 µM unless noted.
Assay [8] concerns LOX IMVI melanoma. As to conditions: 10 µM unless noted.
Assay [9] deals with SK-MEL-28 melanoma. The following applies: 10 µM.
Assay [10] relates to SK-MEL-2 melanoma. The following applies: 10 µM unless noted.
In assay [11] the test system is EKVX NSCLC. The following applies: 10 µM unless noted.
Assay [12] concerns SN12C renal. The following applies: 10 µM unless noted.
In assay [13] the test system is UO-31 renal. As to conditions: 10 µM unless noted.
The subject of assay [14] is TK-10 renal. The following applies: 10 µM unless noted.
The subject of assay [15] is ACHN renal. The following applies: 10 µM unless noted.
In assay [16] the test system is CAKI-1 renal. The following applies: 10 µM unless noted.
The test system of assay [17] is A498 renal. As to conditions: 10 µM unless noted.
The test system of assay [18] is CCRF-CEM leukemia. The following applies: 10 µM unless noted.
Assay [19] relates to MOLT-4 leukemia. As to conditions: 10 µM unless noted.
Assay [20] deals with SR leukemia. As to conditions: 10 µM unless noted.

The panel holds about 83,000 compounds, 20% with a hit somewhere; the sample as a whole holds those more often.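 Testing used 96-well plates and a 48-hour single-concentration exposure. Example: -40 means 40% of the starting cells died.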 Values without a mark were called inactive. Active and inactive are the calls of the source. Rule for the calls: active = growth percent below 10; inactive = the rest.

With `Nc1nc(-c2cnccn2)nn1-c1nc2ccccc2s1`, the growth was 99.7% in [1]; 96.4% in [2]; 98.2% in assay [3]; 93.5% in [4]; 99.4% in assay [5]; 92.2% in assay [6]. The growth in assay [7] is 101%; in assay [8], 105%; in assay [9], 104%; in assay [10], 99.5%; in assay [11], 94.6%; in assay [12] it was 101%. Also, the growth in assay [13] was 99.6%; in assay [14], 117%; in assay [15], 108%; in assay [16], 96.8%; in assay [17], 118%; in [18], 97.4%. For the same compound, the growth in assay [19] is 94.7%; in [20], 98.4%.

As for `Cc1nc(Nc2cn[nH]c2C(=O)Nc2ccc(CN3CCN(C)CC3)cc2)c2ccsc2n1`, the growth is 66.1% in assay [1]; 37.7% in assay [2]; 107% in [3]; 92.8% in assay [4]; 69.8% in assay [5]; 90.3% in assay [6]. In addition, the growth in assay [7] is 93.9%; in [8], 72.8%; in assay [9] it was 107%; in assay [10], 111%; in [11], 106%; in assay [12], 75.4%. The growth in assay [13] was 59.6%; in assay [14], 114%; in assay [15], 92.8%; in assay [16], 61.5%; in assay [17] it was 66.7%; in assay [18] it was 40.5%. Moreover, the growth in assay [19] is 45.8%; in [20] it was 5.46% (active).

As for `O=C(Nc1ccc(N2CCNCC2)cc1)c1[nH]ncc1Nc1ncnc2sc3c(c12)CCC3`, the growth was -67.3% (active) in [1]; -99.5% (active) in [2]; -99.5% (active) in assay [3]; -96.5% (active) in assay [4]; -83.6% (active) in assay [5]; -97.4% (active) in assay [6]. Further, the growth in [7] is -85.1% (active); in assay [8], -91.4% (active); in assay [9], -84.7% (active); in [10], 4.15% (active); in assay [11] it was -86.8% (active); in assay [12] it was -75.1% (active). Further, the growth in [13] is -85.6% (active); in assay [14] it was -95.3% (active); in assay [15] it was -99.5% (active); in assay [16] it was -93.1% (active); in [17], 16.9%; in assay [18], -32.1% (active). Further, the growth in assay [19] was -39.3% (active); in assay [20], -8.96% (active).

With `Nc1nc2c(ncn2[C@@H]2O[C@H](CS)[C@@H](O)[C@H]2O)c(=O)[nH]1`, the growth in assay [1] is 99.9%; in [2], 92.6%; in assay [3] it was 95.3%; in assay [4] it was 99.3%; in assay [5], 101%; in assay [6], 97%. In addition, the growth in assay [7] is 93.6%; in assay [8], 96.9%; in [9], 98.6%; in assay [10], 120%; in assay [11], 95.8%; in assay [12], 97.2%. Moreover, the growth was 93% in assay [13]; 96.3% in assay [14]; 99.8% in assay [15]; 94.5% in assay [16]; 99.9% in [17]; 100% in [18]. The growth is 99% in [19] and 101% in assay [20].

Take `CCN1C(=O)N(CC)C2C1NC(=S)N2/N=C/C=C/c1ccccc1OC` (centres undefined): the growth in assay [1] was 2.77% (active); in assay [2], 44.8%; in assay [3], 26.5%; in assay [4] it was 20.8%; in assay [5], 25.2%; in assay [6] it was -40.7% (active). Further, the growth was 25.8% in [7]; 21.1% in assay [8]; 56.7% in assay [9]; 32.6% in [10]; 30.9% in assay [11]; 26% in [12]. In addition, the growth is 46.3% in assay [13]; 55.2% in assay [14]; 22.9% in assay [15]; 28.4% in assay [16]; -4.32% (active) in [17]; 15.7% in assay [19]. Moreover, the growth in assay [20] is 12%.

Turning to `CCC(C)(C)C(=O)O[C@H]1C[C@@H](C)C=C2C=C[C@H](C)[C@H](CC[C@@H]3CC=CC(=O)O3)[C@H]21`, the growth in assay [1] is 44.5%; in assay [2] it was 80.4%; in assay [3], 84%; in assay [4] it was 82.2%; in assay [5], 49.1%; in assay [6] it was 71%. Also, the growth in assay [7] is 72.5%; in assay [8], -47.4% (active); in assay [9] it was 79.2%; in [10] it was 86.1%; in assay [11], 107%; in [12] it was 62.8%. Moreover, the growth is 76% in assay [13]; 109% in assay [14]; 70.9% in assay [15]; 84.5% in [16]; 107% in assay [17]; 3.21% (active) in assay [18]. Further, the growth was 1.21% (active) in assay [19] and 7.49% (active) in assay [20].
